Molecules are shown by their SMILES. Among all 16,000 compounds or so, about 5,800 (36%) were called active. Roughly 23% stayed inconclusive and do not appear here. The list shows a part of the results. Values without a mark were called inactive. The call rests on the fitted dose curve; in most records, active means well fitted curve in the direction sought with a large enough effect; inconclusive means small, poorly fitted or top-dose-only effect, or effect the other way; inactive means no such curve, though single readings can be large or run the other way.

Drawing on PubChem BioAssay AID1851 (National Center for Advancing Translational Sciences (NCATS), 2009), this text covers AC50 and activity, negative = inhibition for 70 compounds.
On the % scale 0 is the no-effect control and ±100 the full control effect.

Cytochrome P450 2C19 (Homo sapiens), sequence (P33261 whole entry, looked up): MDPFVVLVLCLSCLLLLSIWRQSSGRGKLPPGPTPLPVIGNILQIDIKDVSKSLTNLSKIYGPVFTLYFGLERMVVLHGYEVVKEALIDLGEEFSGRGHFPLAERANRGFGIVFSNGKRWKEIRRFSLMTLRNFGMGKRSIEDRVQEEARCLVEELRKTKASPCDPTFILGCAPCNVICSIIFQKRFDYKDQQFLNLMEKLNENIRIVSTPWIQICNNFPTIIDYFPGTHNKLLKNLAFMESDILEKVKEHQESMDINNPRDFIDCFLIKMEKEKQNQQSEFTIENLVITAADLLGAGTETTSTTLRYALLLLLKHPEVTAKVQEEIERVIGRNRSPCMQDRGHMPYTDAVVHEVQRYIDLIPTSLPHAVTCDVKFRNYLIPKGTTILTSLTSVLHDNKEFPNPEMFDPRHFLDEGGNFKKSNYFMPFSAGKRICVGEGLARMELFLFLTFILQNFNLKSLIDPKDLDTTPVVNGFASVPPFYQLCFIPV

This test concerns the target Cytochrome P450 2C19 (Homo sapiens) (UniProt P33261). The test is described as follows: Cytochrome panel assay with activity outcomes. Particulars: recombinant CYP, pro-luciferin dealkylation, luminescence, p450-cyp2c19; series mostly up to 57.1 µM.
As for `CCCN[C@@H](C)C(=O)Nc1c(C)csc1C(=O)OC`, the AC50 result was “inactive”.
For the compound `Cc1ccccc1NC1=C(C(=O)c2ccccc2)N(C)S(=O)(=O)c2ccccc21`, the AC50 is 8.91 µM (active).
On to `COc1ccc2c(c1)-c1ccccc1S(=O)(=O)N2C`, for which the AC50 was 14.1 µM (active).
Consider `CC(=O)Nc1ccc(NC(=O)C2CCN(S(=O)(=O)c3cccc4nonc34)CC2)cc1`, for which the AC50 result was “inactive”.
Same read-out and setting: in the case of `COc1cc(/C=C/C(=O)Nc2cc(C(F)(F)F)ccc2Cl)cc(OC)c1OC` it was 20 µM (active); in that of `O=C(NCc1cn(-c2ccccc2)nc1-c1ccccc1)c1cc([N+](=O)[O-])cc([N+](=O)[O-])c1`, 1.78 µM (active); in that of `CCC(CC)C(=O)Nc1c2cnn(-c3ccccc3)c2nc(=O)n1-c1ccccc1`, “inactive”.
On the same count and under the same terms, in the case of `COc1cccc(-c2nccc(NC3CCNCC3)n2)c1` it was “inactive”; in that of `CCOC(=O)c1nnn(-c2nonc2N)c1-c1ccc(C)cc1`, 1.58 µM (active).
Turning to `CNc1cc(OC)c(C(=O)N[C@@H]2CCN(Cc3ccccc3)[C@H]2C)cc1Cl`, the AC50 entry was “inactive”.
On the same count and under the same terms, in the case of `Nc1c(S(=O)(=O)c2ccccc2)c2nc3ccccc3nc2n1Cc1ccco1` it was 7.08 µM (active); in that of `CCCCOc1ccc(/C=C/C(=O)NCCc2nc3ccccc3[nH]2)cc1`, 3.98 µM (active).
The same measure, in the same setting: the entry for `COc1cccc(Cn2c(=O)c(-c3ccccc3)nc3cnc(N4CCN(C)CC4)nc32)c1` is “inactive”; for `Cc1ccccc1-c1cc(C(=O)Nc2nc3c(s2)CCCC3)c2ccccc2n1` it is 4.47 µM (active).
On the same count and under the same terms, the figure for `COc1ccccc1CNc1ccnc(-c2c(C)noc2C)n1` is 1 µM (active).
For the compound `CN1CCCC2(CCN(S(=O)(=O)c3ccccc3)CC2)C1`, the AC50 entry was “inactive”.
`O=C(Nc1ccccc1[N+](=O)[O-])C1C(c2ccccc2)=C1c1ccccc1`: the AC50 is 2.51 µM (active).
Still for that read-out and setting: the figure for `CCC1(C)Cc2c(sc3nnn(CC(=O)Nc4ccc(C)cc4)c(=O)c23)CO1` (stereo not given) is 10 µM (active).
The same measure, in the same setting: the entry for `CCc1cccc2c(C=C(C#N)C#N)cn(CC(=O)N3CCCCC3)c12` is “inactive”; for `COC(=O)C(CCSC)NC(=O)c1cccc([N+](=O)[O-])c1` (stereo not given) it is 14.1 µM (active).
The same measure, in the same setting: in the case of `c1cncc(-c2ccc3ncnc(NCCN4CCOCC4)c3c2)c1` it was “inactive”; in that of `COc1ccc(NC(=S)Nc2ccccc2)cc1`, 2 µM (active).
For the compound `CN1Cc2c(C(=O)OC(C)(C)C)ncn2-c2ccsc2C1=O`, the AC50 is 1.26 µM (active).
The same measure, in the same setting: the entry for `CCSc1nc2sc3c(c2c(=O)[nH]1)CC(C)(CC)OC3` (stereo not given) is “inactive”.
The same measure, in the same setting: in the case of `CC(=O)NC1=NC(=O)C(C)S1` (stereo not given) it was “inactive”; in that of `COc1ccc(-c2nc3cnc(N4CCOCC4)nc3n(CCc3ccccc3)c2=O)cc1`, “inactive”.
Same read-out and setting: the entry for `CN=C1N[C@H](c2ccccc2)N(c2ccccc2)S1` is “inactive”; for `Cc1c(N2C(=O)/C(=C3/C(=O)N(C)c4ccccc43)SC2=S)c(=O)n(-c2ccccc2)n1C` it is 2.82 µM (active); for `N[C@H](C(=O)N[C@@H]1C(=O)N2C(C(=O)O)=C(Cl)CS[C@@H]12)c1ccccc1` it is “inactive”.
Turning to `COC(=O)c1sccc1NC(=O)CSc1ccccc1NS(=O)(=O)c1ccc(Cl)cc1`, the AC50 was 0.794 µM (active).
Turning to `COc1ccc(C2(CNC(=O)/C=C/c3ccco3)CCCC2)cc1OC`, the AC50 was 7.94 µM (active).
The same measure, in the same setting: the figure for `N#Cc1nc(-c2cccs2)oc1NCc1ccccc1` is 1.58 µM (active).
For the compound `CC(C)CN1CCCC2(CCN(C(=O)c3cccc(F)c3)CC2)C1`, the AC50 result was “inactive”.
Consider `COc1ccc(Nc2ncc(C(=O)N3CCN(c4ccc(F)cc4)CC3)c3ccccc23)cc1`, for which the AC50 is 2.24 µM (active).
With `NC(N)=NC(N)=Nc1ccccc1`, the AC50 is 25.1 µM (active).
For `NNC(=O)CCSc1ccccc1`, the AC50 was 3.98 µM (active).
Turning to `O=C1C=C(NCCc2cc(Br)c(O)c(Br)c2)C(=O)c2ncccc21`, the AC50 is 0.501 µM (active).
As for `CC[C@@]12CCCN3CCc4c(n(c5ccccc45)[C@](O)(C(=O)OC)C1)[C@H]32`, the AC50 entry is “inactive”.
Still for that read-out and setting: the figure for `COc1ccccc1-c1ccc2ncnc(NCc3ccccc3)c2c1` is 3.98 µM (active).
For `CCCN1C(=O)C2(/C(=C(\O)c3ccc4c(c3)OCCO4)C(=O)C(=O)N2CCCOC)c2ccccc21` (stereo not given), the AC50 result was “inactive”.
Turning to `O=c1cc(O)cc(/C=C\c2ccc(O)c(O)c2)o1`, the AC50 result is “inactive”.
For `CC(N)=O`, the AC50 result was “inactive”.
Regarding `CN(Cc1ccccc1)c1nc(-c2ccc([N+](=O)[O-])cc2)nc2ccccc12`, the AC50 entry is “inactive”.
Same read-out and setting: the figure for `O=S(=O)(Nc1nc(-c2sccc2Cl)cs1)c1cc(Cl)ccc1Cl` is 0.2 µM (active).
Same read-out and setting: the figure for `O=S1(=O)C=C(Oc2ccc3ccccc3c2)c2ccccc21` is 3.55 µM (active); for `CCNC(=S)NNC(=O)Cc1ccccc1` it is “inactive”.
Regarding `Cc1ccc(SCc2[nH]nc3c2C(C(C)C)C(C#N)=C(N)O3)cc1` (stereo not given), the AC50 is 3.16 µM (active).
Same read-out and setting: in the case of `Cc1cc(Cl)ccc1OCC(=O)N/N=C1\CCCc2ccccc21` it was “inactive”; in that of `CSc1ccc(S(=O)(=O)Nc2ccc3c4c(cccc24)CC3)cc1`, 0.447 µM (active); in that of `N#CCCn1c(=O)c(-c2cc(F)cc(F)c2)nc2cnc(Nc3ccccc3)nc21`, “inactive”.
Same read-out and setting: in the case of `COC(=O)N1CCC[C@@]2(CCN(c3ccncc3)C2)C1` it was “inactive”.
For `COc1ccc(NC(=O)N2CCCC3(CCN(C(=O)c4cnccn4)CC3)C2)cc1`, the AC50 entry was “inactive”.
Take `CN1CCN(c2ncc3ncc(=O)n(CCc4ccccc4)c3n2)CC1`: the half-maximal activity concentration (AC50) is 6.31 µM (active).
In the case of `Cc1ccc(C(=O)NN2CCOCC2)cc1`, the AC50 entry was “inactive”.
Regarding `Cn1c(=O)c2c(n(Cc3ccccc3)c1=O)NC(=O)C2CC(=O)NCc1cccc(Cl)c1` (stereo not given), the AC50 entry is “inactive”.
As to `Cn1c(=O)c(-c2ccc(Cl)cc2)nc2cnc(OCc3ccccc3)nc21`, the AC50 result was “inactive”.
Still for that read-out and setting: the figure for `Cc1ccccc1/C=C1\OC(=O)c2ccccc21` is 7.94 µM (active).
The same measure, in the same setting: the entry for `Cc1ccccc1NC1=NC(=S)N(c2ccccc2)C12CCOC(C)(C)C2` (stereo not given) is “inactive”; for `CCN(CC)C(=O)C1CCCN(c2ccc([N+](=O)[O-])cc2/C=N/NC(=O)c2ccc([N+](=O)[O-])cc2)C1` (stereo not given) it is 14.1 µM (active); for `Cc1cc(C(F)(F)F)n2nc(-c3cnn(C)c3C(F)(F)F)c(Cl)c2n1` it is 1.78 µM (active).
In the case of `O=C(O)[C@@H](O)[C@@H](O)[C@@H](O[C@H]1O[C@@H](CO)[C@@H](O)[C@@H](O)[C@@H]1O)[C@@H](O)CO`, the activity, negative = inhibition was 12.8% [at 25.6 µM].
Consider `CN(C)Cc1ccccc1-c1nccc(NCc2cccs2)n1`, for which the AC50 result is “inactive”.
Turning to `CNc1cc(-c2ccccc2C(F)(F)F)ncn1`, the AC50 entry is “inactive”.
Still for that read-out and setting: in the case of `CC(C)(C)n1nc(-c2ccc(Cl)cc2)c2c(N)ncnc21` it was 2 µM (active).
Same read-out and setting: the figure for `Cc1ccc(NS(=O)(=O)c2cc(C(=O)NCc3ccccn3)ccc2Cl)cc1` is 5.01 µM (active); for `O=c1c(-c2ccccc2)nc2cnc(N3CCOCC3)nc2n1C1CC1` it is “inactive”.
The same measure, in the same setting: in the case of `Cc1nn(-c2ccccc2)c(Cl)c1C(=O)Nc1c(C)n(C)n(-c2ccccc2)c1=O` it was “inactive”; in that of `CC(=O)N1CCC[C@@]2(CCN(c3ccccc3)C2)C1`, “inactive”.
For the compound `C[N+](C)(C)CCOC(N)=O`, the AC50 result is “inactive”.
Still for that read-out and setting: in the case of `CN(Cc1ccco1)c1ncncc1-c1cccc(C#N)c1` it was 20 µM (active).

By AC50 is commonly meant the concentration giving half of the maximal activity seen.
